Laboratory results reported in the supplement of paper PMC8253809.

Key:
Assay in all cases: growth inhibition (% activity, log2 RLU normalised to DMSO / staurosporine); higher = more growth inhibition
Settings in all cases: 33 µM
[1] = system: DIPGX29 (H3.3 K27M diffuse intrinsic pontine glioma line)
How it was run: (§1)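 The growth-inhibition value is the median over replicates. pHGG cell lines and H9-derived neural stem cells on Geltrex-coated 384-well plates received approved drugs by pin tool at a single final concentration of about 33 μM, in triplicate, for 7 days at 37 °C, 5% CO2. CellTiter-Glo luminescence was log2-transformed and normalised per plate to % activity between solvent and positive control wells.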

[2] = system: DIPGX37 (H3.3 K27M diffuse intrinsic pontine glioma line)
How it was run: as §1

[3] = system: DIPGX7 (H3.3 K27M diffuse intrinsic pontine glioma line)
How it was run: as §1

[4] = system: DIPGX9 (diffuse intrinsic pontine glioma line)
How it was run: as §1

[5] = system: HGGX39 (paediatric high-grade glioma line)
How it was run: as §1

[6] = system: HGGX6 (H3.3 G34R paediatric high-grade glioma line)
How it was run: as §1

[7] = system: HNSC
How it was run: as §1

[8] = system: SUDIPGIV (diffuse intrinsic pontine glioma line)
How it was run: as §1

[9] = system: SUDIPGVI (diffuse intrinsic pontine glioma line)
How it was run: as §1

[10] = system: SUDIPGXIII (diffuse intrinsic pontine glioma line)
How it was run: as §1

Structure (SMILES)	growth inhibition [1] [%]	growth inhibition [2] [%]	growth inhibition [3] [%]	growth inhibition [4] [%]	growth inhibition [5] [%]	growth inhibition [6] [%]	growth inhibition [7] [%]	growth inhibition [8] [%]	growth inhibition [9] [%]	growth inhibition [10] [%]
CC(C)OC(=O)OCOP(=O)(CO[C@H](C)Cn1cnc2c(N)ncnc21)OCOC(=O)OC(C)C	-0.149	-0.362	0.933	1.84	4.93	2.27	0.819	0.684	0.813	1.94
CNC(CC(C)C)C(=O)NC1C(=O)NC(CC(N)=O)C(=O)NC2C(=O)NC3C(=O)NC(C(=O)NC(C(=O)O)c4cc(O)cc(O)c4-c4cc3ccc4O)C(O)c3ccc(c(Cl)c3)Oc3cc2cc(c3OC2OC(CO)C(O)C(O)C2OC2CC(C)(N)C(O)C(C)O2)Oc2ccc(cc2Cl)C1O (stereo not given)	-1.35	-1.91	-1.76	-1.16	-1.53	-2.38	-0.899	-0.924	-4.84	-0.803
CC(C)C[C@H](NC(=O)[C@H](O)[C@H](N)Cc1ccccc1)C(=O)O	1.26	0.0198	0.163	-1	-2.32	1.9	0.429	-2.58	0.754	0.189
COc1cc(OC)c(C(=O)CCCN2CCCC2)c(OC)c1	-0.72	1.82	0.0577	0.123	1.04	-0.405	-0.558	-0.0523	0.936	2.53
CCc1oc2ccccc2c1C(=O)c1cc(Br)c(O)c(Br)c1	-0.0876	0.798	-0.0754	-1.64	-0.416	0.0697	-1.55	-0.229	0.671	2.79
Cc1cccn2c(=O)c(-c3nnn[nH]3)cnc12	0.15	-1.28	-0.946	0.426	1.29	-0.465	-1.69	-0.133	0.709	1.3
CCCOc1ccc(C(=O)OCCN(CC)CC)cc1N	-3.81	-2.51	0.125	-2.19	6.15	3.2	4.12	-0.212	-1.94	0.093
NS(=O)(=O)c1cc(Cl)c(Cl)c(S(N)(=O)=O)c1	-2.92	-0.619	1.34	-2.39	-1.33	-5.6	21.2	-2.27	-8.85	2.33
O=c1[nH]cc(F)c(=O)[nH]1	5.88	-2.07	2.93	10.5	5.4	7.93	25.3	14.4	4.5	2.68
CCn1cc(C(=O)O)c(=O)c2cc(F)c(N3CCNCC3)cc21	-0.303	1.84	0.79	0.854	3.3	2.09	3.22	-0.867	0.897	3.56
NC[C@@H]1O[C@H](O[C@H]2[C@@H](O)[C@H](O[C@@H]3[C@@H](O)[C@H](N)C[C@H](N)[C@H]3O[C@H]3O[C@H](CO)[C@@H](O)[C@H](O)[C@H]3N)O[C@@H]2CO)[C@H](N)[C@@H](O)[C@@H]1O	0.301	2.89	0.972	0.973	1.1	1.84	-2.1	-0.26	0.401	0.0349
N=C(N)NCCC[C@H](N)C(=O)O	-2.37	0.109	0.302	-2.03	-0.487	-4.08	2.28	-1.68	-2	-0.232
O=c1oc2c(O)c(O)cc3c(=O)oc4c(O)c(O)cc1c4c23	1.91	2.55	2.78	2.1	1.54	-1.49	-1.26	-0.815	-0.974	1.4
COc1ccc(-n2nc(C(N)=O)c3c2C(=O)N(c2ccc(N4CCCCC4=O)cc2)CC3)cc1	-1.17	-0.875	0.291	0.547	1.79	1.04	-3.66	-1.21	1.14	0.63
Cc1cccc(C)c1OCC(C)N (stereo not given)	-3.9	-0.481	-1.91	-1.51	-0.858	-1.81	-4.52	-0.767	-2.5	0.823
COC1=C(OC)C(=O)C(CCCCCCCCCCO)=C(C)C1=O	3.13	3.03	2.61	2.12	2.64	3.84	5.4	1.6	3.24	2.03
C#Cc1cccc(Nc2ncnc3cc(OCCOC)c(OCCOC)cc23)c1	4.75	0.211	3.55	2.64	5.69	6.15	20.9	-5.33	3.91	1.17
O=C(O)c1cc(/N=N/c2ccc(S(=O)(=O)Nc3ccccn3)cc2)ccc1O	1.07	-1.79	1.57	0.949	1.21	1.04	-0.205	0.115	1.96	-0.524
[Na+].[Na+].[Na+].[O]=[V]([O-])([O-])[O-]	-1.42	0.923	-1.78	0.306	0.285	-0.94	-0.354	-2.76	-0.971	1.36
Cc1ccccc1C(=O)Nc1ccc(C(=O)N2CCCC(O)c3cc(Cl)ccc32)c(C)c1 (stereo not given)	1.7	2.36	1.66	1.96	5.63	2.91	3.21	2.35	3.58	0.514
CSc1nc2cc(Cl)c(Oc3cccc(Cl)c3Cl)cc2[nH]1	1.22	-0.121	-0.253	0.647	4.81	3.1	-0.0294	2.29	1.54	2.86
